Source: paper PMC13494018

B1: design_487_778f5c6d-c470-43b8-8f82-464af6177e08_2307_dldesign_0_cycle1_af2pred (protein)
chain: AAEAEEEAKKLAEEAAKLVAAVDPSIAEEVAKALELGNLAQVKTMLVLAQSAYESTDPAARALALANLRTVAAQAIARAA
B2: design_487_778f5c6d-c470-43b8-8f82-464af6177e08_1544_dldesign_0_cycle1_af2pred (protein)
chain: AALQQANAALKAAQSLVDHVKKNPEFSPESIIKVADVAIELAKQAEEEAAKADPEVAKKAKEAKEEAEKIKKEAA
B3: design_488_244881a1-ba0c-4c08-ad9c-1f64cf93580a_1131_dldesign_0_cycle1_af2pred (protein)
chain: DEASEKAEAAYNKAKALEAAGADPNDILAAYVDAMGYLSEAARAAREAGREEEAEKWQAKLKEAQKNATKAAKAAVAAARA
B4: design_488_244881a1-ba0c-4c08-ad9c-1f64cf93580a_631_dldesign_0_cycle1_af2pred (protein)
chain: GLRESTEKVLEVAGQLAAQTAATSPELGPQAAAVAEAGRARAEALIAAGDYEGAFAAANEAAAQLSRLAVQAAQAAAAA
B5: design_487_778f5c6d-c470-43b8-8f82-464af6177e08_1484_dldesign_0_cycle1_af2pred (protein)
chain: SRLEELRRRRDEYVAQLEVAIAELEELSKRAVTEEARRAAEEARALVEEGDKDPERGANIVGRALVQAQAALARARRLNEAA
B6: design_488_244881a1-ba0c-4c08-ad9c-1f64cf93580a_1386_dldesign_0_cycle1_af2pred (protein)
chain: DQARKATEAAAKALLAQVERLSEEAVKAAKEDPAEAKRYLEAAEALRDVIAGLADEEIAKEYAAKAKEIIEKARKEVEAYLAAK
B7: design_488_244881a1-ba0c-4c08-ad9c-1f64cf93580a_123_dldesign_0_cycle1_af2pred (protein)
chain: GGEEEGEELLERGREAAEEIARLPLSETERLARLTGEALEYAREAARVAGGEKAREILTAISRAHAASVA
B8: design_487_778f5c6d-c470-43b8-8f82-464af6177e08_2068_dldesign_0_cycle1_af2pred (protein)
chain: AAAEAAAAAEAQEKAKEAAEKAVENIDDPELAEKYAEEAGKALLAGADLEEVLTYANSLNPEVARLIARAYARLGAAAVRA
B9: design_488_244881a1-ba0c-4c08-ad9c-1f64cf93580a_165_dldesign_0_cycle1_af2pred (protein)
chain: MTPADQLIELARAIVEQAKASDPETAAVNAAGAEAAAGALRNYAAANPETGPKAEAAAKEAEAAAKAIKAAVAAAK
B10: design_488_244881a1-ba0c-4c08-ad9c-1f64cf93580a_302_dldesign_0_cycle1_af2pred (protein)
chain: MMAEYEARARELFEKAAASDPETARKIGEEMVKLAKEDVEFGNVAALVAAQVAAESGSPVLRQIQAAIARTVIEQLA
B11: design_487_778f5c6d-c470-43b8-8f82-464af6177e08_1499_dldesign_0_cycle1_af2pred (protein)
chain: DEAELLEAINRAGRETRERLLALGESEAEATRAASAVQVVGYAALTGNAEAEAIGMASLATVGKGRPVAVAAAEEVADRIRAA
B12: design_488_244881a1-ba0c-4c08-ad9c-1f64cf93580a_931_dldesign_0_cycle1_af2pred (protein)
chain: MKELEEAAKRALELAPPEHRPLMERLVAIARELAKIIGDEEAAAILGEGVLEGARDPERAVDITMAAQGAAIRLAHARQSA
B13: design_487_778f5c6d-c470-43b8-8f82-464af6177e08_2029_dldesign_0_cycle1_af2pred (protein)
chain: ATAAEIAARMGAAIKRNALANMDEIAAELADDPELAAKRLAAVVENARKMLEAAGLTPEEVAALVAELEARADELVEANRA
B14: design_488_244881a1-ba0c-4c08-ad9c-1f64cf93580a_1373_dldesign_0_cycle1_af2pred (protein)
chain: MTAAQAAAAVASLAQSAVLAAKQDPALAKQAVEAAQSFAIWATTKLGDAALAEAAAKALKDAGKAAPAVAKQAEAAAKAVLDTAKKL
B15: design_488_244881a1-ba0c-4c08-ad9c-1f64cf93580a_1252_dldesign_0_cycle1_af2pred (protein)
chain: DAARRQGAVAFMQQVLESAKNYPEAAPIAQAGLDRVAAAVAAGAPADEVVALARREAAAANKAMIAAAKA
B16: design_487_778f5c6d-c470-43b8-8f82-464af6177e08_1930_dldesign_0_cycle1_af2pred (protein)
chain: AQAAADAAEALSELAIKFSKLAKKISPEAAAYFARAAGYFLRASGILRAGGDAAAAAAALAKGLALFLLGLAILKKVLS
B17: design_487_778f5c6d-c470-43b8-8f82-464af6177e08_1892_dldesign_0_cycle1_af2pred (protein)
chain: AAQALLAQANAALGQLLDLAAEASASSPEEAARATAQMRETAAAAQAAAAAAAAQDPAIAPQAQAIAASAAALARNAEELVAAR
B18: design_488_244881a1-ba0c-4c08-ad9c-1f64cf93580a_1220_dldesign_0_cycle1_af2pred (protein)
chain: DETEKKREEAKKEAEKLIEELEKAGKEVAAVPAASNMALATAKQGKKQLKEAEKLSPEEALKVYEAVKKSAEVALEIARATKAALAA
B19: design_487_778f5c6d-c470-43b8-8f82-464af6177e08_1978_dldesign_0_cycle1_af2pred (protein)
chain: AKEKAIEEITALRELAVKAAEEVGKEEEKEKIKELTEKAIEALDNPEESARLITKAAAIAVEVAPEKAAQIRRLASAAIQAALAT
B20: design_488_244881a1-ba0c-4c08-ad9c-1f64cf93580a_478_dldesign_0_cycle1_af2pred (protein)
chain: ITEAEAKELAEMVRTPETAPEAAARLEALGAASTPGQAAFFRAAAALARLAAEAPEEERPRYAEGVLKILQAAI
B21: design_488_244881a1-ba0c-4c08-ad9c-1f64cf93580a_642_dldesign_0_cycle1_af2pred (protein)
chain: AEAARKAALAVRTAAASFKAAADAGASAEAVKKLGEVMAQSVEAYDPEVGKEVKAKVEELAKLPDAKKAAAELAKFMEAKAKEVAAK
B22: design_487_778f5c6d-c470-43b8-8f82-464af6177e08_1416_dldesign_0_cycle1_af2pred (protein)
chain: DEEERKKKAAEIMKKQAEKLKALAAADPANALTYRAAAALFEAAAIETLKDPEKGLKVGEDAVGLMAQVPAVAPEAKAAYEKAKALL
B23: design_488_244881a1-ba0c-4c08-ad9c-1f64cf93580a_1393_dldesign_0_cycle1_af2pred (protein)
chain: SPADEVAARLNALLGAAIKALAADPAAGLALAEEARRLAEELAKKYPTPEVKRVAEAAKKMADAIGAAAQAQLAAAQA
B24: design_488_244881a1-ba0c-4c08-ad9c-1f64cf93580a_362_dldesign_0_cycle1_af2pred (protein)
chain: AEEERRRAALAERARAVLQQAAAVGSQAAIADPSVSGTILDGLKEAYELLARGEVERALEVAEALLASAQATLAAL
B25: design_488_244881a1-ba0c-4c08-ad9c-1f64cf93580a_1058_dldesign_0_cycle1_af2pred (protein)
chain: MAEAQALLLETAKEAYEYAKEDPENAEYYLAAATHVLRALSALTTDPAKAIELLEKAIEEAKKTDPEKGEELIKKIEEAKKLVEAAA
B26: design_488_244881a1-ba0c-4c08-ad9c-1f64cf93580a_688_dldesign_0_cycle1_af2pred (protein)
chain: DTARQALIASAQQARKQLEAAKALTPEEQARAAQAVLELARQLAESAEAAGDEEALALAREVAEAAEAAIKEAKAA
B27: design_488_244881a1-ba0c-4c08-ad9c-1f64cf93580a_578_dldesign_0_cycle1_af2pred (protein)
chain: GAAAAARRAAAFTLLEIARSLVAAGPQYAGSAIRTAAQALALVAPEYEEEVRAVGREEGAAAAVEYARELLA
B28: design_488_244881a1-ba0c-4c08-ad9c-1f64cf93580a_765_dldesign_0_cycle1_af2pred (protein)
chain: AADVAQAKEYAKQAKEFAEQADPELAKEVGKEAEALVKEAEADPSKAAEYLNKVGQLYVQAAAAAMKKLA
B29: design_487_778f5c6d-c470-43b8-8f82-464af6177e08_1639_dldesign_0_cycle1_af2pred (protein)
chain: GALAVQTARASAAQAVAAVAAAPAEEAPARVAAAEKLLAVLDGIAEAASPEAGAQIRAIVDAARAAIAATAAAKAAA
B30: design_488_244881a1-ba0c-4c08-ad9c-1f64cf93580a_858_dldesign_0_cycle1_af2pred (protein)
chain: DEEREKLLAEAEKYLAAAVAAAKAAGVQGGQVRAIANSLAIALRTGNTAGAATLLTSLVATAAKVGPEVLTHANKAKEKATQWIALA
B31: design_488_244881a1-ba0c-4c08-ad9c-1f64cf93580a_204_dldesign_0_cycle1_af2pred (protein)
chain: LAATRAAANAVLTRASKLNLQAVADPALAEVAALANQAIALALAGLADPATLAADTAAAAAVLDQAEALAKLVA
B32: design_488_244881a1-ba0c-4c08-ad9c-1f64cf93580a_1178_dldesign_0_cycle1_af2pred (protein)
chain: SDAEKAESALKFLNTLEEIGIIAKKEYGPEFAQNMINSIENSSKIFAAAVSPEYAKKILEKAKEAIEKIKAA
B33: design_488_244881a1-ba0c-4c08-ad9c-1f64cf93580a_492_dldesign_0_cycle1_af2pred (protein)
chain: ATALLRSALAQAKSAIIAMKQDPEQGAQLAEGAALTAKAAGDEETAKKLEEAAKLAKEGKAEEAIKLLEEAAKELAKAI
B34: design_488_244881a1-ba0c-4c08-ad9c-1f64cf93580a_782_dldesign_0_cycle1_af2pred (protein)
chain: AAAQAARAYAVLKAHADAAAKRAAELAAEGAEGARAGAQLLAVVSDAAAGAAKAFPEYAAELNALAAAAAAAAAAAAAAAAAAEAAA
B35: design_487_778f5c6d-c470-43b8-8f82-464af6177e08_2394_dldesign_0_cycle1_af2pred (protein)
chain: AAEEAERIIEGNRQLGLAIAEGSASKEEMKAKVDEAVEKARKAVEEDPEKGPEYALELFTKTNKEIMLQALAELT
B36: design_487_778f5c6d-c470-43b8-8f82-464af6177e08_1924_dldesign_0_cycle1_af2pred (protein)
chain: MEKETEELLKKAKELIEKAKELAKEVLKKDPISGRGIQAAVKSAEELLKRGIEGEDSLRYAKQALELAKVALEMAKATLAA
B37: design_488_244881a1-ba0c-4c08-ad9c-1f64cf93580a_236_dldesign_0_cycle1_af2pred (protein)
chain: PVERAIRLAEGAITFLEGLIVARKDGNAAGAAAYAQAAKTLLEELAKLLPGEIAKEATEAAKLAADPATAEKALALAKKILERIKKE
B38: design_488_244881a1-ba0c-4c08-ad9c-1f64cf93580a_114_dldesign_0_cycle1_af2pred (protein)
chain: AAAALAGEVSAELVEIVGEAARVLGEAERLGDAEVVALAREARALANKALAALAAGDVEKAVEYAKKAREKLEEARRRLEEVKRR

These binders were tested against CD276, Q5ZPR3.
Sequence of CD276, Q5ZPR3 (Q5ZPR3 whole entry): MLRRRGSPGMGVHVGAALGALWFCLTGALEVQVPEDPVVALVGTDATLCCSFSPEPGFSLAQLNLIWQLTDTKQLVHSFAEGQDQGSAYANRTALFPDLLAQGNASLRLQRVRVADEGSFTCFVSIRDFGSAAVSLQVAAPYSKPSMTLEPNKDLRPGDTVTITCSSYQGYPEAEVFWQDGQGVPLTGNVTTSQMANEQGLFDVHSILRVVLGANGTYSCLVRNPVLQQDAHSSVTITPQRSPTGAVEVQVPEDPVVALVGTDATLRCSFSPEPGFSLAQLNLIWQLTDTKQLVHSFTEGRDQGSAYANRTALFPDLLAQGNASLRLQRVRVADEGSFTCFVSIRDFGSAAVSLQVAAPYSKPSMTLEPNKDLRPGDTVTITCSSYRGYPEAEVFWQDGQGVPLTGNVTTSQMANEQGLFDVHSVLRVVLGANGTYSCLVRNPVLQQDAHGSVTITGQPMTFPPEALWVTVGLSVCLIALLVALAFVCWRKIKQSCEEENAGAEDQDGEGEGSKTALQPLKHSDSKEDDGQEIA

Binding in a display sort, inactive:
B1 not found, B2 not found, B3 not found, B4 not found, B5 not found, B6 not found, B7 not found, B8 not found, B9 not found, B10 not found, B11 not found, B12 not found, B13 not found, B14 not found, B15 not found, B16 not found, B17 not found, B18 not found, B19 not found, B20 not found, B21 not found, B22 not found, B23 not found, B24 not found, B25 not found, B26 not found, B27 not found, B28 not found, B29 not found, B30 not found, B31 not found, B32 not found, B33 not found, B34 not found, B35 not found, B36 not found, B37 not found, B38 not found
